Our source for the residual activity values is ChEMBL document CHEMBL2218924, “A broad activity screen in support of a chemogenomic map for kinase signalling research and drug discovery” (Biochem J, 2013).

In experiment [1] the target is MAP kinase-activated protein kinase 2 (Homo sapiens) (UniProt P49137). The conditions noted are these: at 10 µM.
Experiment [2] deals with MAP kinase-activated protein kinase 3 (Homo sapiens) (UniProt Q16644). The conditions noted are these: at 10 µM.
Experiment [3] has as its target Serine/threonine-protein kinase MARK1 (Homo sapiens) (UniProt Q9P0L2). The conditions noted are these: at 1 µM.
Experiment [4] has the same target. As to conditions: at 10 µM.
Experiment [5] concerns the target Dual specificity mitogen-activated protein kinase kinase 1 (Homo sapiens) (UniProt Q02750). As to conditions: at 1 µM.
For experiment [6] the target is unchanged. The conditions noted are these: at 10 µM.
Experiment [7] has as its target Maternal embryonic leucine zipper kinase (Homo sapiens) (UniProt Q14680). The conditions noted are these: at 1 µM.
The target is the same in experiment [8]. As to conditions: at 10 µM.
For experiment [9], the target named is Misshapen-like kinase 1 (Homo sapiens) (UniProt Q8N4C8). As to conditions: at 1 µM.
For experiment [10] the target is unchanged. The conditions noted are these: at 10 µM.
The target in experiment [11] is T1, Dual specificity mitogen-activated protein kinase kinase 6 (Homo sapiens) (UniProt P52564).
T1 sequence (whole entry): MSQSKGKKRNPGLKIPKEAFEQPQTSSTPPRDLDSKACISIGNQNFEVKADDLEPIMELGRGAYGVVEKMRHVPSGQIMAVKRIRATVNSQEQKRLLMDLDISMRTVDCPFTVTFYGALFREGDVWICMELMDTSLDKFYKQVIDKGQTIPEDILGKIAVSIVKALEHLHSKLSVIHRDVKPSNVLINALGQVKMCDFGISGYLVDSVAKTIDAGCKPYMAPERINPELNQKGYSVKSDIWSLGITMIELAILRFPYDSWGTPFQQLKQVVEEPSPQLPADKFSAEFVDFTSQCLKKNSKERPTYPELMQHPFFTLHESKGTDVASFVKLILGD
As to conditions: at 1 µM.

Experiment [12] deals with T1, Dual specificity mitogen-activated protein kinase kinase 6 (Homo sapiens). As to conditions: at 10 µM.
The target in experiment [13] is T2, Dual specificity mitogen-activated protein kinase kinase 7 (Homo sapiens) (UniProt O14733).
T2 sequence (whole entry): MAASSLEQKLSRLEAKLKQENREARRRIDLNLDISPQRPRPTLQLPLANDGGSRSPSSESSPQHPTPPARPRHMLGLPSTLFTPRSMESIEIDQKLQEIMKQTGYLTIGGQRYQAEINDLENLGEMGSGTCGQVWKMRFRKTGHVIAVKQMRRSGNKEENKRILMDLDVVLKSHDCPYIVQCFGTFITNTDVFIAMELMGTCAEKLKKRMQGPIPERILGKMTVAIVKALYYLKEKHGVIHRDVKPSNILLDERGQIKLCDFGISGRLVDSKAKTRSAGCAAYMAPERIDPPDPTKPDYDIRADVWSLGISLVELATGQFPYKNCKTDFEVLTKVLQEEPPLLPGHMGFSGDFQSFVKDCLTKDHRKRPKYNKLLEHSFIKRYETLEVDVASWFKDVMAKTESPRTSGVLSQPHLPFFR
The conditions noted are these: at 1 µM.

For experiment [14], the target named is T2, Dual specificity mitogen-activated protein kinase kinase 7 (Homo sapiens). As to conditions: at 10 µM.
The target of experiment [15] is Myosin light chain kinase, smooth muscle (Homo sapiens) (UniProt Q15746). As to conditions: at 1 µM.
Experiment [16] shares this target. As to conditions: at 10 µM.
For experiment [17], the target named is Mitogen-activated protein kinase kinase kinase 9 (Homo sapiens) (UniProt P80192). The conditions noted are these: at 1 µM.
The target is the same in experiment [18]. As to conditions: at 10 µM.
Experiment [19] addresses Serine/threonine-protein kinase MRCK alpha (Homo sapiens) (UniProt Q5VT25). The conditions noted are these: at 1 µM.
For experiment [20] the target is unchanged. The conditions noted are these: at 10 µM.

Sequence of Mitogen-activated protein kinase kinase kinase 9 (Homo sapiens) (P80192 whole entry, looked up): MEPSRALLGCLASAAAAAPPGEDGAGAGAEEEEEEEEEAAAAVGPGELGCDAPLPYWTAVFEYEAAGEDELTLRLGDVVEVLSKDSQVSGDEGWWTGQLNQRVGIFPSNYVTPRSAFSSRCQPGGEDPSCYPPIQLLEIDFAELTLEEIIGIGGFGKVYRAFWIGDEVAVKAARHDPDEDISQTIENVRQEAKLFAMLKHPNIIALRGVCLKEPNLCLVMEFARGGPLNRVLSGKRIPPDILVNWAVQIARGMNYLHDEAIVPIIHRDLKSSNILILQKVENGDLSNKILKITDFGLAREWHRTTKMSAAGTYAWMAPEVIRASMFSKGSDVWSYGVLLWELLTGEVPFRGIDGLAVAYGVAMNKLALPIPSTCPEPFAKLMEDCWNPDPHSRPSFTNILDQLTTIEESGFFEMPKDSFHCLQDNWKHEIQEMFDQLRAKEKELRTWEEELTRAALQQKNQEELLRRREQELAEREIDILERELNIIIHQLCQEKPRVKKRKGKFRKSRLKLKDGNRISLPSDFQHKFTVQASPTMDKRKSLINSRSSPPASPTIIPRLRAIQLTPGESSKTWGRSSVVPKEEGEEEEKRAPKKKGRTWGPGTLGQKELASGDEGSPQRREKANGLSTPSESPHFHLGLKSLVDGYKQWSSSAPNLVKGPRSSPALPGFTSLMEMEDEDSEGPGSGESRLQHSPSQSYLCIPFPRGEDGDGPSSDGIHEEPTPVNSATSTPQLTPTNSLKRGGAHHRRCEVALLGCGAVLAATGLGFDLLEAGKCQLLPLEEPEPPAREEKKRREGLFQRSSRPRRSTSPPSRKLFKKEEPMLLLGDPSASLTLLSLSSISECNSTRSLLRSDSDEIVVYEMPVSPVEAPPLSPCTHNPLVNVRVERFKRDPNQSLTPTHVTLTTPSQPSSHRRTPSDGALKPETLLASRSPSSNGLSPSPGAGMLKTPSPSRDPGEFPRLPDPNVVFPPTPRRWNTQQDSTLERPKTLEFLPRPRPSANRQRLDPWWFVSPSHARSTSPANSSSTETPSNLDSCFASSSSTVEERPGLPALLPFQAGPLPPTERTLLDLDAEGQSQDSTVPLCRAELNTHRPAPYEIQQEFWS
Sequence of MAP kinase-activated protein kinase 2 (Homo sapiens) (P49137 whole entry, looked up): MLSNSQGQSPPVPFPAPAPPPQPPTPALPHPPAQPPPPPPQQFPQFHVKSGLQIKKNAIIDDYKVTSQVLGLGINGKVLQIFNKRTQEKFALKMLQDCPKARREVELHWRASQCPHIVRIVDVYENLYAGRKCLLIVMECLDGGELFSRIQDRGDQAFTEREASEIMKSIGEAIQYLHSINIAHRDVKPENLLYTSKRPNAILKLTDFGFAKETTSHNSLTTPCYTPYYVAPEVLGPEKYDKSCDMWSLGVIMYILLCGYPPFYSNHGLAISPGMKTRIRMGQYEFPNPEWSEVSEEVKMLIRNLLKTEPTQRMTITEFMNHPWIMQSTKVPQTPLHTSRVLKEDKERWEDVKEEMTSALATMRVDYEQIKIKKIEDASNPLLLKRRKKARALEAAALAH
Sequence of Maternal embryonic leucine zipper kinase (Homo sapiens) (Q14680 whole entry, looked up): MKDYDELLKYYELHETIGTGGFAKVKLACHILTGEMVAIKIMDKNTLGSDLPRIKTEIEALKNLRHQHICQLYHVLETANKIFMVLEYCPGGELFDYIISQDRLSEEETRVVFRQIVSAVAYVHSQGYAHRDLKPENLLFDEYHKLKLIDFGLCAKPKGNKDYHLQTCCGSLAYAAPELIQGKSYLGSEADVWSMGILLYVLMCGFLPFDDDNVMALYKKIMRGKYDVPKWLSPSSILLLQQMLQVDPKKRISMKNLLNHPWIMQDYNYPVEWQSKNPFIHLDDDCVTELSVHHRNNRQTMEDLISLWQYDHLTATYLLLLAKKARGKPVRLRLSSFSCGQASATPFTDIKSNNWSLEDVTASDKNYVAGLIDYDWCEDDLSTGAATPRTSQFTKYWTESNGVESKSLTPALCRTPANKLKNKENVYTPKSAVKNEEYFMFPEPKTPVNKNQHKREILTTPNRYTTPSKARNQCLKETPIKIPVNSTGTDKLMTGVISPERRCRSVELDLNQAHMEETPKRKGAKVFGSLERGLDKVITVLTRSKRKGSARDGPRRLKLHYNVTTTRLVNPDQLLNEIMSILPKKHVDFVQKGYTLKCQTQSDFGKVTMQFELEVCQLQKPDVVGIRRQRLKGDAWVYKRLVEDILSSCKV
Sequence of MAP kinase-activated protein kinase 3 (Homo sapiens) (Q16644 whole entry, looked up): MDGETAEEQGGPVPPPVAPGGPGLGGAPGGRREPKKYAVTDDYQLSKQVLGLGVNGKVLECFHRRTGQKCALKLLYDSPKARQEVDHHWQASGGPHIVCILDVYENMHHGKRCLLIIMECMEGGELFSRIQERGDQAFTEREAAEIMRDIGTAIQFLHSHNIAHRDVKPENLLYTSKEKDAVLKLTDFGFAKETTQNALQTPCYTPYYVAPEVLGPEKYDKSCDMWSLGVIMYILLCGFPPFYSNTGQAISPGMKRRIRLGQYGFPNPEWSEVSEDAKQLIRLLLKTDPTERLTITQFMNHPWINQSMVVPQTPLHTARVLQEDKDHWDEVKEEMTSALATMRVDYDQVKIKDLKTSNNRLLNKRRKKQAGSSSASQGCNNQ
Sequence of Misshapen-like kinase 1 (Homo sapiens) (Q8N4C8 whole entry, looked up): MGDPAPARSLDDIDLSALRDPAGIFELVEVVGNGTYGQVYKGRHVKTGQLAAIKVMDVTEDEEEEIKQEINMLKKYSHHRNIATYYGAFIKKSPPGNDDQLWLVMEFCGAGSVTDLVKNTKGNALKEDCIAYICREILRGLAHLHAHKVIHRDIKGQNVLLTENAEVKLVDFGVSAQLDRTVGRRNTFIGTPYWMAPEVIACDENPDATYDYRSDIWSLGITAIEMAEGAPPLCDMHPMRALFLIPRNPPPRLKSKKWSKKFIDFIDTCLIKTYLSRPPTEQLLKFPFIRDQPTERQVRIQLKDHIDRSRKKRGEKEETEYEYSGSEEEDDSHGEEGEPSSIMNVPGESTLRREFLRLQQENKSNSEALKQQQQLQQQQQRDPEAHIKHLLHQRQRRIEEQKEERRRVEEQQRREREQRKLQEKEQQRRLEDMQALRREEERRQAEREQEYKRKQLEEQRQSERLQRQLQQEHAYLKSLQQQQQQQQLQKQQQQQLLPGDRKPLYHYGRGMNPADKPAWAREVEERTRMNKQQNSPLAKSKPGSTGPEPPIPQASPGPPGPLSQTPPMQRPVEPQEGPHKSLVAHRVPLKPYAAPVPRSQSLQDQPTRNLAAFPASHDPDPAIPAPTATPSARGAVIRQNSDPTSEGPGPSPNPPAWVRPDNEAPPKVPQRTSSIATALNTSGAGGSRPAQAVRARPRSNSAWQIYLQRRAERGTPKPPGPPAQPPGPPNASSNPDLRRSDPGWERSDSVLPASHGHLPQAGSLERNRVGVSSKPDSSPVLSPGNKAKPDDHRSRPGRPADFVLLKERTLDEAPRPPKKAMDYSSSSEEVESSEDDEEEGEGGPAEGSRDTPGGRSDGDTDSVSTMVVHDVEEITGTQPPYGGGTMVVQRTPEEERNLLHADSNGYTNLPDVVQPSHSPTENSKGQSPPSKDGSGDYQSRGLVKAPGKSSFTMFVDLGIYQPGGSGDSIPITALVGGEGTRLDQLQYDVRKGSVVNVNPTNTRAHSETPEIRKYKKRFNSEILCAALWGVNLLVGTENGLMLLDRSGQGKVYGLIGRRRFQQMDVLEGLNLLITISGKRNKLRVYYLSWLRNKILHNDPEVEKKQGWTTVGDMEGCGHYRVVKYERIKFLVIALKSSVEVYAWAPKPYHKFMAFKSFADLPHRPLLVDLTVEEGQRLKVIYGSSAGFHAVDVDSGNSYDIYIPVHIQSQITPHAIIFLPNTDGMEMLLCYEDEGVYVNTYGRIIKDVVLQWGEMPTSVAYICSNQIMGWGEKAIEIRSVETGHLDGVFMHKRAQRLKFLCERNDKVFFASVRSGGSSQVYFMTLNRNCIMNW
Sequence of Dual specificity mitogen-activated protein kinase kinase 1 (Homo sapiens) (Q02750 whole entry): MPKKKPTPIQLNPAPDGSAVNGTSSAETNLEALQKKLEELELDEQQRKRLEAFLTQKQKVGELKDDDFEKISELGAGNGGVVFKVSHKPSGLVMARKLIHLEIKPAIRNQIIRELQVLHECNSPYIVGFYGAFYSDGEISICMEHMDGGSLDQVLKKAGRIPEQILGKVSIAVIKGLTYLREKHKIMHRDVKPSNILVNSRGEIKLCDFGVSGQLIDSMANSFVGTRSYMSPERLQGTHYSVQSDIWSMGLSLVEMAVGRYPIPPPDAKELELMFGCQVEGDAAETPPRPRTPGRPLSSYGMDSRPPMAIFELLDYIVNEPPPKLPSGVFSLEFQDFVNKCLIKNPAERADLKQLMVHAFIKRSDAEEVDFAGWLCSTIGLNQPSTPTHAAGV
Sequence of Serine/threonine-protein kinase MARK1 (Homo sapiens) (Q9P0L2 whole entry, looked up): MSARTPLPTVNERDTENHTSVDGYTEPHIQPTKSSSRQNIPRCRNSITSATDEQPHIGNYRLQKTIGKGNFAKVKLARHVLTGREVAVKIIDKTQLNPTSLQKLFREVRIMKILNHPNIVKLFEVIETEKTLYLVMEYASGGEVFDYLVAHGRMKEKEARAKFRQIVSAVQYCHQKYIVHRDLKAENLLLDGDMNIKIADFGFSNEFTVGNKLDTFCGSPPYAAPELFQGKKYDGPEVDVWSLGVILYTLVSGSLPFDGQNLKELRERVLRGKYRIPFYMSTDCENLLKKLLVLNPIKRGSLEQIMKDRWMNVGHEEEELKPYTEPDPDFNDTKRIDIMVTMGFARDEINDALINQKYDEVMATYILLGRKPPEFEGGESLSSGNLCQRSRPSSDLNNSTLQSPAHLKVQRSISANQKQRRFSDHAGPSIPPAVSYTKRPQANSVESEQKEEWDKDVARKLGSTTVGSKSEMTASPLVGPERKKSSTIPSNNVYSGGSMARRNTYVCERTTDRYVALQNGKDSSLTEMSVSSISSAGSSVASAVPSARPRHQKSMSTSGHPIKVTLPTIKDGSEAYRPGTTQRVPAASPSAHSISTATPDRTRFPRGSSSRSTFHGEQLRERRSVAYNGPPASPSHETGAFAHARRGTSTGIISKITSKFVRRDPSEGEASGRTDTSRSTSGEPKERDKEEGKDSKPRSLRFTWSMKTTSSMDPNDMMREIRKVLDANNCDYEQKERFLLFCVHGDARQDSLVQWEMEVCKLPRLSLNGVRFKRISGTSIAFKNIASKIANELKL

Take `O=c1c2ccccc2[nH]c(=S)n1CCN1CCC(=C(c2ccc(F)cc2)c2ccc(F)cc2)CC1`: the residual activity in [1] is 89%; in experiment [2], 86%; in experiment [3], 100%; in experiment [4] it was 87%; in experiment [5], 98%; in experiment [6], 92%. In addition, the residual activity in experiment [7] was 86%; in experiment [8] it was 86%; in [9] it was 88%; in experiment [10], 65%; in [11], 107%; in experiment [12], 93%. Also, the residual activity in [13] worked out at 82%; in experiment [14] it was 90%; in experiment [15], 73%; in experiment [16] it was 86%; in experiment [17] it was 92%; in experiment [18] it was 101%. Moreover, the residual activity in experiment [19] worked out at 107%; in experiment [20], 103%.

Take `CO[C@H]1[C@@H](OC)C[C@H](C)[C@@H](OC)C2=CC(=O)C=C(NC(=O)/C(C)=C/C=C/[C@H](OC)[C@@H](OC(N)=O)/C(C)=C/[C@@H]1C)C2=O`: the residual activity in experiment [1] came to 85%; in experiment [2], 81%; in [3], 92%; in [4], 82%; in [5], 102%; in experiment [6], 95%. For the same compound, the residual activity stood at 60% in [7]; 63% in experiment [8]; 95% in [9]; 92% in [10]; 72% in experiment [11]; 99% in experiment [12]. The residual activity in [13] was determined as 92%; in [14] it was 88%; in [15], 98%; in [16], 90%; in experiment [17] it was 92%; in [18], 99%. Further, the residual activity worked out at 114% in [19] and 92% in [20].

`COc1cc2ncnc(Nc3ccc(O)c(Br)c3)c2cc1OC`: the residual activity was 106% in [1]; 106% in experiment [2]; 70% in experiment [3]; 54% in [4]; 119% in experiment [5]; 80% in [6]. The residual activity in experiment [7] was found to be 73%; in experiment [8], 28%; in experiment [9], 83%; in [10] it was 47%; in experiment [11], 88%; in experiment [12] it was 27%. The residual activity in experiment [13] amounted to 119%; in experiment [14], 94%; in experiment [15], 71%; in experiment [16], 37%; in experiment [17], 45%; in experiment [18], 11%. Further, the results for the residual activity in [19] and in experiment [20] were 82% and 84%, respectively.

For `Cc1cc2ncc(-c3ccccc3)nc2cc1C`, the residual activity in experiment [1] turned out to be 93%; in experiment [2], 93%; in [3], 84%; in [4], 90%; in [6], 90%; in [7], 72%. The residual activity in [8] is 77%; in [9], 94%; in [10] it was 82%; in [11], 86%; in experiment [12] it was 106%; in experiment [13], 76%. In addition, the residual activity in [14] is 93%; in experiment [15] it was 77%; in experiment [16], 96%; in [17] it was 92%; in [18], 102%; in [20], 81%.

Regarding `C[C@@H](N)[C@H]1CC[C@H](C(=O)Nc2ccncc2)CC1`, the residual activity in experiment [1] was determined as 82%; in [2], 85%; in experiment [3] it was 95%; in experiment [5], 104%; in experiment [6] it was 106%; in [7], 105%. The residual activity amounted to 87% in [8]; 99% in experiment [9]; 108% in experiment [10]; 101% in experiment [11]; 99% in experiment [12]; 107% in experiment [13]. For the same compound, the residual activity in [14] is 121%; in experiment [17], 105%; in experiment [18], 101%; in experiment [19] it was 98%; in experiment [20] it was 84%.

Consider `CN(C)CCCn1cc(C2=C(c3c[nH]c4ccccc34)C(=O)NC2=O)c2ccccc21`, for which the residual activity in [1] turned out to be 73%; in experiment [2], 109%; in experiment [3], 65%; in experiment [4] it was 25%; in experiment [5], 109%; in [6], 52%. Moreover, the residual activity in [7] was determined as 41%; in experiment [8], 13%; in [9], 84%; in [10], 47%; in experiment [13], 79%; in experiment [15] it was 20%. The residual activity was found to be 7% in experiment [16]; 58% in experiment [17]; 13% in experiment [18]; 115% in experiment [19]; 76% in [20].

Turning to `Cn1nc2c3c(cccc31)C(=O)c1ccccc1-2`, the residual activity in experiment [1] was 73%; in experiment [2] it was 66%; in experiment [3], 76%; in [4] it was 62%; in experiment [5], 95%; in [6], 91%. The residual activity in experiment [7] is 67%; in experiment [8], 59%; in experiment [9], 93%; in [10], 80%; in experiment [12] it was 70%; in [13], 84%. The residual activity in [14] is 53%; in experiment [15] it was 65%; in experiment [16], 49%; in experiment [17] it was 74%; in experiment [18] it was 28%; in [19], 108%. The residual activity in experiment [20] came to 99%.
